# Assay results as given in PMC4336329 (PLoS ONE, 2015).
# In all, about 310,000 compounds went through this assay and about 14,000 (4.5%) showed an effect of 50% or more. Effects have a minus sign here. What follows is part of a selection rich in strong results, with near analogues and random picks from the rest.
# Target: human ether-à-go-go-related gene (hERG) potassium channel (human, UniProt Q12809)
# Test: primary screen, population patch clamp on CHO cells stably expressing hERG; higher = less effect of the substance
# 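Further: peak tail current of the secondary pulse compared with the same well before compound.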
# Sequence of human ether-à-go-go-related gene (hERG) potassium channel (Q12809 whole entry, looked up): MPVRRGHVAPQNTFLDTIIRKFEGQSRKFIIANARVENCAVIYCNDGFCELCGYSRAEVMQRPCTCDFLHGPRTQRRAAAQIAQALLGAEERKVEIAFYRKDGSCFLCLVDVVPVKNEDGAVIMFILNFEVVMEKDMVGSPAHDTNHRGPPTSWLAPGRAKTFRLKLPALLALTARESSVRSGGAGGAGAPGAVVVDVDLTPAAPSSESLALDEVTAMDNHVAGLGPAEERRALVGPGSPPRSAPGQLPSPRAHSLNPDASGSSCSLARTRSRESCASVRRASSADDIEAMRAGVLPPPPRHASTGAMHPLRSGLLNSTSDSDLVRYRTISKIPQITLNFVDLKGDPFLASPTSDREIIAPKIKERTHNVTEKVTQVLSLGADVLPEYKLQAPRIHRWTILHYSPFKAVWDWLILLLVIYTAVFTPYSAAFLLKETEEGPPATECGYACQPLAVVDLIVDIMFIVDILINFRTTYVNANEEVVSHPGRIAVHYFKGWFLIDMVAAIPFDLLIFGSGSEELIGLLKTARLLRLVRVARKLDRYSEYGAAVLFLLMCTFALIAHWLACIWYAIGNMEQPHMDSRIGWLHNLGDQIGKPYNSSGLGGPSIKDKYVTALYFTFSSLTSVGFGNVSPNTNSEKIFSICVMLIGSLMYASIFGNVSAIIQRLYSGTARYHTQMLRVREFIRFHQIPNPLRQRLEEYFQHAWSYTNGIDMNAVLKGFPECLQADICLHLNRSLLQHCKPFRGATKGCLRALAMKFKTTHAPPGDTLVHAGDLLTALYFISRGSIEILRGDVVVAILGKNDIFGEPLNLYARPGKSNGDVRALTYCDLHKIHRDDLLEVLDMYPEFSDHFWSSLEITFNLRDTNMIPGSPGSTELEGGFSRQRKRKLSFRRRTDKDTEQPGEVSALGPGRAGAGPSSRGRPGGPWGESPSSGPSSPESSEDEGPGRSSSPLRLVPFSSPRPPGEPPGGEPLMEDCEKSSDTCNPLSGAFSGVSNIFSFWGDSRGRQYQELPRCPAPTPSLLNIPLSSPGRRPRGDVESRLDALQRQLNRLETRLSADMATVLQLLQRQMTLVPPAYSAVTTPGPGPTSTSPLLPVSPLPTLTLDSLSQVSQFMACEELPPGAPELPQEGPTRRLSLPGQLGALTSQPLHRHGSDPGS
row,Structure (SMILES),"hERG current change (%, negative = inhibition) at 10uM [%]"
1,CN(C)CCP(=O)(c1ccccc1)c1ccccc1,13.4
2,Nc1cc(=O)[nH]c(SCC(=O)Nc2ccccc2Sc2ccccc2)n1,6.15
3,COc1ccc(C(=O)Nc2ccc(Nc3ccccc3)cc2)cc1[N+](=O)[O-],-37
4,Cc1cc(-c2ccccc2)n(-c2cc(N/N=C/c3ccccc3O)ncn2)n1,-10.5
5,O=C(Nc1ccnn1C1CCN(C(=O)Cc2cccc(Cl)c2)CC1)C1CC1,-7.34
6,OCCCNc1cc(-c2ccnc(Nc3cccc(Cl)c3)n2)ccn1,-30.3
7,COc1ccc([N+](=O)[O-])cc1NC(=O)CSCc1ccccc1C,-7.85
8,CC(=O)N1CCC2(CC1)C/C(=N\NC(=S)Nc1ccccc1C)c1cc(O)ccc1O2,-61.1
9,CC(C)(C)C(=O)/C=C(\N)c1ccncc1,1.74
10,O=C(NC1CCCC1)C1(c2ccccc2)CCN(S(=O)(=O)c2ccccc2)CC1,-6.14
11,Cc1cc2n(c(=O)c1C#N)CCCN2c1cccc(Cl)c1,-65
12,Cc1c(-c2ccc(/C=N/NC(=O)C(=O)Nc3ccccc3F)o2)cccc1[N+](=O)[O-],21.1
13,NC(=O)c1cc([N+](=O)[O-])ccc1N1CCCCC1,-17.2
14,Cc1c(C(=O)NC2CCOC2)oc2c(F)cccc12 (centres unmarked),30.1
15,COc1ccccc1N1CCN(c2cnccn2)CC1,-2.25
16,COC(=O)c1c(C)n(Cc2ccccc2)c2ccc(O)cc12,14.8
17,CCC(=O)Nc1ccc(C(=O)CSc2nnc(-c3ccc(NS(=O)(=O)CC)cc3)o2)cc1OC,5.26
18,CC(C)Oc1ccc(C(=O)O)cc1,16.5
19,Cc1ccc(NC(=S)NCCN(C2CCCCC2)C2CCCC2)cc1,-72
20,CCCCn1c(=N)n(CC(O)COc2ccccc2)c2ccccc21 (centres unmarked),-73.1
21,Cn1ncc(Cl)c1C(=O)N1CCc2ccccc21,-13.9
22,Cc1ccccc1NS(=O)(=O)c1ccc2[nH]cc(C(=O)NCCCN3CCOCC3)c(=O)c2c1,14.5
23,Cc1ccc(C(=O)N/C(=C\c2cccs2)C(=O)NCCCn2ccnc2)cc1C,-61
24,C=C(C)c1cccc(C(C)(C)NC(=O)NC2CCCC2)c1,15.1
25,COc1ccc(C(=O)/C=C/Nc2c(C)n(C)n(-c3ccccc3)c2=O)c(OC)c1,0.857
26,COc1cccc(C2=NOC(C(=O)Nc3ccc(OC)c(OC)c3)C2)c1 (centres unmarked),-11.8
27,O=C(CSc1cccc2cccnc12)N1CCCC1,12

row,Structure (SMILES),"hERG current change (%, negative = inhibition) at 10uM [%]"
1,CC(C)(C)OC(=O)CNC(=O)c1[nH]cnc1C(=O)NC1CCN(C(=O)OC(C)(C)C)CC1,-2.67
2,c1ccc(Cn2c(CNc3nc4ccccc4n3CCN3CCOCC3)nc3ccccc32)cc1,-84.3
3,Cc1ccc(S(=O)(=O)N(C)C)cc1NC(=S)NC(C)CCC(C)C (centres unmarked),-14
4,CCNC(=O)O/N=C(\C)c1sc(-c2ccc(Cl)cc2)nc1C,-23.9
5,O=C(CCSCc1ccc(Cl)cc1)NCCC1=CCCCC1,11.4
6,NC(=O)c1ccc(NC(=O)CN2CCN(C(=O)c3ccco3)CC2)cc1,-3.09
7,C=CCOC(=O)C1=C[C@H](c2ccc(Br)cc2)[C@@H](CCCO)[C@H](OCC)O1,-55.3
8,COC(=O)CSc1nnc(SCc2ccc(Cl)cc2)s1,-0.477
9,O=C(NCCc1c[nH]c2ccccc12)c1ccco1,3.71
10,O=C(NCCCN1CCN(c2ccc(F)cc2)CC1)C1CCCN(c2ncnc3c2nc2n3CCCCC2)C1 (centres unmarked),-66.3
11,COc1cccc2sc(N(CCN(C)C)C(=O)/C=C/c3cccs3)nc12.Cl,-41.5
12,CCOc1ccc(CN2CCN(Cc3cccc4nonc34)CC2CCO)cc1 (centres unmarked),-77.1
13,C=CCn1c(C)cc(-c2csc(NC(=O)CCc3nc4ccccc4c(=O)[nH]3)n2)c1C,-23.8
14,Cc1ccc2c(c1)C1CN(C)CCC1N2C(=O)c1cccc(S(=O)(=O)N(C)C)c1.c1ccccc1 (centres unmarked),-25
15,O=C(N/N=C/c1c(O)n(C2CC2)c(=S)[nH]c1=O)c1ccccc1O,2.57
16,Cc1oc(-c2cc(F)ccc2F)nc1CN1CCC(C(=O)N2CCOCC2)CC1,-42.8
17,COc1ccc(S(=O)(=O)Cc2ccc(C(=O)NCc3ccccc3OC)o2)cc1,-41.6
18,OCCOCCn1c(C(CO)Nc2nc(-c3ccc(F)cc3)cs2)nc2ccccc21 (centres unmarked),-29.4
19,COc1ccc(/C=C/C(=O)NC(=S)NN2CCCCC2c2cccnc2)cc1 (centres unmarked),-26.9
20,COc1cc2c(cc1OC)C(C)N(CCc1ccc(Cl)cc1)CC2.O=C(O)/C=C\C(=O)O (centres unmarked),-70.2
21,CC(C)CNC(=O)c1ccccc1-c1ccccc1C(=O)O,19.5
22,CCn1cc(C(=O)N2CCN(C3CCCCC3)CC2)c2cc(OC)c(OC)cc2c1=O,-20.6
23,CC(=O)OC1(c2ccccc2)CCN(C)CC1(C)C.Cl (centres unmarked),35.4
24,Cc1cc(C)n(-c2ccc(NC(=O)C3CCN(Cc4ccccn4)CC3)cc2)n1,-14.5
25,CCOC(=O)C1CCN(C(=O)CCn2c(=O)c3cccn3c3cccnc32)CC1,-33.2
26,Cc1ccc(S(=O)(=O)NNC(=O)c2ccoc2C)cc1,-70.6
